Experiment [1] concerns CRL-7250. Description: Cytotoxic Profiling of Annotated Libraries Using Quantitative High-Throughput Screening (AID 1296008). For max response: % is set by controls: 0 for no effect and ±100 for the full control effect. The note with it: Five cell lines viability, CellTiter-Glo ATP luminescence, 48-72 h; max response: active compounds read low. In outline: (§1)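 Cytotoxicity was measured as CellTiter-Glo ATP luminescence, read after 10 min at room temperature. Compound treatment of the cells lasted 48 or 72 hr at 37 degrees Celsius in a qHTS format.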
(In general: Cellular ATP, detected with luciferase, serves as a proxy for viable cell number.)

In experiment [2] the test system is GB4. The experiment in a line: qHTS profiling for inhibitors of Plasmodium falciparum proliferation (AID 504749). The note with it: P. falciparum in erythrocytes, SYBR Green DNA, 72 h; series mostly up to 28.7 µM. The method, boiled down:
(§2)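 Infected RBCs, 0.3% parasitemia/2.5% Hct final; cpd 72 h, 37 C, 5% CO2; lysis buffer with saponin/triton/SYBR Green I, o/n RT dark; FI 485/535; norm. to artemisinin (0.29 uM) and DMSO.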
(In qHTS, concentration-response curves come from the screen itself.)

Experiment [3] deals with HB3. The experiment is described as above. To be noted: P. falciparum in erythrocytes, SYBR Green DNA, 72 h; series mostly up to 28.7 µM. The method, boiled down:
as §2

The test system of experiment [4] is ICS. Described as above. The note with it: P. falciparum in erythrocytes, SYBR Green DNA, 72 h; series mostly up to 28.7 µM. The method, boiled down: as §2
Experiment [5] relates to JCK. The description is as above. To be noted: P. falciparum in erythrocytes, SYBR Green DNA, 72 h; series mostly up to 28.7 µM. In outline: as §2
The subject of experiment [6] is N140. The description is as above. The note with it: P. falciparum in erythrocytes, SYBR Green DNA, 72 h; series mostly up to 28.7 µM. The method, boiled down:
as §2

For experiment [7], the system named is P93_24. The description is as above. The note with it: P. falciparum in erythrocytes, SYBR Green DNA, 72 h; series mostly up to 28.7 µM. In outline: as §2
The subject of experiment [8] is P94_40. The experiment is described as above. To be noted: P. falciparum in erythrocytes, SYBR Green DNA, 72 h; series mostly up to 28.7 µM. In outline: as §2
In experiment [9] the test system is PAD. The experiment is described as above. The note with it: P. falciparum in erythrocytes, SYBR Green DNA, 72 h; series mostly up to 28.7 µM. The method, boiled down: as §2
Experiment [10] concerns PC15. Described as above. To be noted: P. falciparum in erythrocytes, SYBR Green DNA, 72 h; series mostly up to 28.7 µM. The method, boiled down:
as §2

In experiment [11] the test system is PC26. Described as above. The note with it: P. falciparum in erythrocytes, SYBR Green DNA, 72 h; series mostly up to 28.7 µM. The method, boiled down: as §2
In experiment [12] the test system is PC49. Described as above. To be noted: P. falciparum in erythrocytes, SYBR Green DNA, 72 h; series mostly up to 28.7 µM. The method, boiled down: as §2
Experiment [13] relates to SC27B. The description is as above. The note with it: P. falciparum in erythrocytes, SYBR Green DNA, 72 h; series mostly up to 28.7 µM. The method, boiled down: as §2
For experiment [14], the system named is TAB113. The experiment is described as above. To be noted: P. falciparum in erythrocytes, SYBR Green DNA, 72 h; series mostly up to 28.7 µM. The method, boiled down:
as §2

For experiment [15], the system named is TAB165. Described as above. To be noted: P. falciparum in erythrocytes, SYBR Green DNA, 72 h; series mostly up to 28.7 µM. In outline: as §2
Experiment [16] relates to W2. The description is as above. To be noted: P. falciparum in erythrocytes, SYBR Green DNA, 72 h; series mostly up to 28.7 µM. In outline:
as §2

Experiment [17] deals with HEK293. Description: Cytotoxic Profiling of Annotated Libraries Using Quantitative High-Throughput Screening (AID 1296008). For max response: % is set by controls: 0 for no effect and ±100 for the full control effect. The note with it: Five cell lines viability, CellTiter-Glo ATP luminescence, 48-72 h; max response: active compounds read low. In outline: as §1
Experiment [18] deals with HaCat. Described as above. The note with it: Five cell lines viability, CellTiter-Glo ATP luminescence, 48-72 h; max response: active compounds read low. The method, boiled down: as §1
In experiment [19] the test system is KB-3-1. The experiment is described as above. To be noted: Five cell lines viability, CellTiter-Glo ATP luminescence, 48-72 h; max response: active compounds read low. The method, boiled down:
as §1

For experiment [20], the system named is TAB109. Description: qHTS profiling for inhibitors of Plasmodium falciparum proliferation (AID 504749). To be noted: P. falciparum in erythrocytes, SYBR Green DNA, 72 h; series mostly up to 28.7 µM. The method, boiled down: as §2

Values joined by “and” are separate entries in the source; they are usually repeats but may differ in a detail not shown here. Identical values can stand only once. Results filed as inconclusive are left out. The source holds several records for some structures; these can differ, active in one and inactive in another. Unmarked numbers belong to inactive results. Active and inactive are the calls of the source. Calls come from the whole dose curve; as a rule, active = well fitted inhibition curve with a large enough effect; inconclusive = small, poorly fitted or top-dose-only effect; inactive = flat fitted curve, though single readings scatter.

The values below come from PubChem BioAssay (NCATS).
Note: nearly all actives have a fitted effect of over 60% in size.
Potency is the fitted concentration of half-maximal effect.

As for `CCOC(=O)N[C@@H]1CC[C@@H]2[C@@H](C1)C[C@H]1C(=O)O[C@H](C)[C@H]1[C@@H]2C=Cc1ccc(-c2cccc(F)c2)cn1`, in [1], the max response is -6.96%.
Take `CC(C)NCC(O)COc1ccc(COCCOC(C)C)cc1` (configuration not stated): the Potency entry in [2], in experiment [3], in experiment [4], in experiment [5], in experiment [6] and in [7] was “inactive” in each case. Further, the Potency entry in experiment [8], in experiment [9], in [10], in [11], in experiment [12] and in experiment [13] was “inactive” each time. The Potency entry in [14], in [15] and in experiment [16] was “inactive” in each case. The max response is -5.09% in experiment [1]; 4.07% and -17.2% in experiment [17]; -3.77% in experiment [18]; 14.8% and -14.7% and -10.9% in experiment [19]. Also, the outcome in [1] and in [18] was inactive.
As to `CC(c1cc2ccccc2s1)N(O)C(N)=O` (configuration not stated), the Potency entry in experiment [2], in [3], in experiment [4], in experiment [5], in experiment [6] and in experiment [7] was “inactive” each time. For the same compound, the Potency entry in [8], in experiment [9], in [10], in experiment [12], in experiment [13] and in experiment [20] was “inactive” throughout. Also, the Potency entry in [14], in experiment [15] and in experiment [16] was “inactive” throughout. Further, the max response in [1] is -2.06%; in experiment [18], -0.226% and -8.25%; in [19] it was 0.162% and -9.2%. The compound was classed as inactive in experiment [1] and in [17].
In the case of `Cc1[nH]c(=O)c(C#N)cc1-c1ccc2nccn2c1`, the Potency entry in experiment [2], in experiment [3], in [4], in [5], in experiment [6] and in experiment [7] was “inactive” each time. Also, the Potency result in experiment [8], in [9], in experiment [10], in [11], in experiment [12] and in experiment [13] was “inactive” each time. The Potency entry in experiment [20], in [14], in experiment [15] and in [16] was “inactive” throughout. Also, the max response is 0.18% in experiment [1]; 3.47% in experiment [17]; -13.2% and -27.6% in experiment [18]; -3.5% and -14.6% in experiment [19]. Moreover, the compound was called inactive in [1].
As to `CC(C)OC(=O)C1=CN(C(=O)c2ccc(F)c(F)c2)CC(C)(C)c2c1[nH]c1ccccc21`, the max response in experiment [1] was 1.22%; in experiment [17] it was -9.23% and -19.6%; in experiment [18], -4.65%; in experiment [19], -6.75% and 0.0694%. Also, in [1], the call was inactive.
Turning to `CC(C[N+](C)(C)C)OC(N)=O` (configuration not stated), the Potency entry in experiment [2], in experiment [3], in [4], in experiment [5], in experiment [6] and in experiment [7] was “inactive” in each case. For the same compound, the Potency result in experiment [8], in experiment [9], in [10], in [11], in [12] and in [13] was “inactive” each time. Moreover, the Potency result in experiment [20], in experiment [14], in [15] and in experiment [16] was “inactive” throughout. Moreover, the max response in experiment [1] is 0.597%; in [17], 3.57%; in experiment [19] it was 3.39% and 7.21%. The result in experiment [1] and in [17] was inactive.
Turning to `COc1ccc(C2=N[C@H](c3ccc(Cl)cc3)[C@H](c3ccc(Cl)cc3)N2C(=O)N2CCNC(=O)C2)c(OC(C)C)c1`, the Potency in [1] was 3.32 µM (active); in experiment [17], 11.8 µM (active).
Regarding `CN(C)c1ccc(Nc2nc(N)n(C(=O)c3c(F)cccc3F)n2)cc1`, the max response in [1] is 4.97%.
Consider `COCC(=O)NCC=Cc1ccc2ncnc(Nc3ccc(Oc4ccc(C)nc4)c(C)c3)c2c1`, for which the Potency in [1] was 23.5 µM (active); in experiment [17], 13.2 µM (active).
The like results for `Cc1cc([C@@H](C)Nc2ccccc2C(=O)O)c2nc(N3CCOCC3)cc(=O)n2c1` were, in that order, 3.82 µM (active) and 19.1 µM (active).
Regarding `CC(C=CC1=C(C)CCCC1(C)C)=CC=CC(C)=CC(=O)O`, the results for the max response in [1], in experiment [17] and in [19] were -11.2%, 1.74% and 4.44%, respectively. For the same compound, the compound was classed as inactive in [17], in experiment [18] and in experiment [19].
Take `COc1cc(F)c(F)c(Nc2ccc(I)cc2F)c1NS(=O)(=O)C1(C[C@H](O)CO)CC1`: in experiment [1], the Potency is 5.8 µM (active) and the max response was -24.3%. For the same compound, the outcome in [19] was inactive.
Turning to `CCc1ccc(CCOc2ccc(CC3SC(=O)NC3=O)cc2)nc1` (configuration not stated), the Potency result in experiment [2], in experiment [3], in experiment [4], in experiment [5], in experiment [6] and in experiment [7] was “inactive” each time. Also, the Potency entry in experiment [8], in [9], in experiment [10], in experiment [11], in [12] and in [13] was “inactive” in each case. Further, the Potency entry in [20], in experiment [14], in experiment [15] and in [16] was “inactive” throughout. Further, the max response in [1] was -4.18% and 2.83%; in experiment [17] it was -6.03%; in experiment [19], -8.26% and 7.14%. Also, the outcome in experiment [17] and in experiment [18] was inactive.
As for `CCOC(=O)C1=C[C@]2(CC)CCCN3CCc4c(n1c1ccccc41)[C@@H]32`, the Potency is 8.91 µM (active) in [4]; 12.6 µM (active) in experiment [6]; 12.6 µM (active) in experiment [7]; 15.1 µM (active) in experiment [11]; 12.6 µM (active) in experiment [13]; 10 µM (active) in [20]. Besides, the Potency in [15] is 12.6 µM (active). Further, the max response in [1] is 1.21%; in [18] it was -26.7% and -18%; in experiment [19], 2.59% and -10.9%. Further, the result in experiment [1] was inactive.
